Values joined by “and” are separate entries in the source; they are usually repeats but may differ in a detail not shown here. Equal values may be shown once. Inconclusive results are not listed. Where a structure was tested more than once in an assay, its records may differ in their call. Active and inactive are the calls of the source. Unless noted, the call rests on the fitted dose curve.

Experiment [1] is described as follows: Cytotoxicity counterscreen for inhibitors of SARS-CoV-2 cell entry (AID 1645845). Further: nearly all actives have a fitted effect of over 50% in size. On activity change, negative = cytotoxicity: on the % scale 0 is the no-effect control and ±100 the full control effect. An outline of the steps: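 ATP-content luminescence (ATPLite 1step, 15 min RT) read after 48 h compound exposure of Expi293F cells stably expressing human ACE2; normalized to cells-only wells and media-only wells.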
A short description of experiment [2]: Primary qHTS to identify inhibitors of SARS-CoV-2 cell entry (AID 1645846). Further: nearly all actives have a fitted effect of over 45% in size. Further: potency means the concentration at half of the fitted maximal effect. The following applies: activity change, negative = inhibition: at 57.1 µM (top of the series) unless noted. An outline of the steps: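 Inhibition of spike-mediated entry was scored in human ACE2-transfected Expi293F cells. Particles were MLV-pseudotyped with Wuhan-Hu-1 S carrying a 19-aa C-terminal deletion; signal was luciferase after two days, scaled between spike PP and fusion-protein-free PP.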
A general note: In qHTS, concentration-response curves come from the screen itself.

In a further experiment the target is Papain (Carica papaya) (UniProt P00784). Nature of the experiment: Primary qHTS assay for inhibitors of the protease papain (AID 1645873; active means well fitted curve in the direction sought with a large enough effect; an effect the other way counts as inactive or inconclusive;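 further: papain turnover of Z-FR-AMC read as the AMC fluorescence gain over 10 min; on the % scale 0 is the no-effect control and ±100 the full control effect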).
Chain of Papain (Carica papaya) (P00784 whole entry, looked up, the tested form may be a part): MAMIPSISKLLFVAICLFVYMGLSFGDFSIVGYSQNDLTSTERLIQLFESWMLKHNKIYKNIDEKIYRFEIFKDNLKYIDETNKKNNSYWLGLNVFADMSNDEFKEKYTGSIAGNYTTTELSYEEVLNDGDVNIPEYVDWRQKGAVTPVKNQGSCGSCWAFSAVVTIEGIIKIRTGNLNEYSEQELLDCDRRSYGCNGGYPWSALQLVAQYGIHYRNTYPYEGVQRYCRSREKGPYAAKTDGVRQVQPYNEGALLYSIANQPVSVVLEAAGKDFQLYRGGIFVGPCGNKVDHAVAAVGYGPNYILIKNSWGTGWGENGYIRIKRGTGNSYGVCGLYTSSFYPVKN
Experiment [3] is described as follows: Primary qHTS for inhibitors of nuclear receptor binding SET domain protein 2 (NSD2) in an isogenic RCH-ACV NSD2 p.E1099K mutant (9B) (AID 1645876; active means well fitted curve in the direction sought with a large enough effect; an effect the other way counts as inactive or inconclusive; further: nearly all actives have a fitted effect of over 70% in size; further: potency means the concentration at half of the fitted maximal effect).
Experiment [4] is described as follows: Primary qHTS for inhibitors of nuclear receptor binding SET domain protein 2 (NSD2) in an RCH-ACV wild type WT cells (2C) (AID 1645877; active means well fitted curve in the direction sought with a large enough effect; an effect the other way counts as inactive or inconclusive; further: nearly all actives have a fitted effect of over 70% in size; further: potency means the concentration at half of the fitted maximal effect).

As to `CC(C)NCC(O)c1ccc(O)c(O)c1` (stereo unspecified), the Potency result in experiment [1] and in experiment [2] was “inactive” in each case. The activity change, negative = inhibition in experiment [2] is -10.8%.

On to `COCCCOc1cc(C[C@@H](C[C@H](N)[C@@H](O)C[C@H](C(=O)NCC(C)(C)C(N)=O)C(C)C)C(C)C)ccc1OC`, for which the Potency entry in experiment [1] and in experiment [2] was “inactive” throughout. In addition, the activity change, negative = inhibition in experiment [2] is -3.02%.

As for `NC(=O)OCC(COC(N)=O)c1ccccc1`, the Potency result in experiment [1] is “inactive”. In addition, in experiment [2], the Potency result was “inactive” and the activity change, negative = inhibition is -1.23%.

`Cc1ccccc1N1C(=O)c2cc(S(N)(=O)=O)c(Cl)cc2NC1C` (stereo unspecified): the Potency entry in experiment [1] is “inactive”. Moreover, in experiment [2], the Potency result is “inactive” and the activity change, negative = inhibition was -97.4%.

In the case of `COc1ccccc1OCC(O)COC(N)=O` (stereo unspecified), the Potency result in experiment [1] and in experiment [2] was “inactive” each time.

On to `CN(C)/N=N/c1nc[nH]c1C(N)=O`, for which the Potency result in experiment [1] and in experiment [2] was “inactive” throughout.

On to `Cc1ccc2c(n1)Oc1ccc(C(C)C(=O)OCC(=O)N(C)C)cc1C2` (stereo unspecified), for which the Potency entry in experiment [1] and in experiment [2] was “inactive” throughout.

On to `CN(C)c1nc(N(C)C)nc(N(C)C)n1`, for which the Potency entry in experiment [1] is “inactive”. Moreover, in experiment [2], the Potency result is “inactive” and the activity change, negative = inhibition was -16.8%.

As for `NNc1nncc2ccccc12`, the Potency result in experiment [1] was “inactive”. In experiment [2], the Potency entry was “inactive” and the activity change, negative = inhibition was found to be 83.2% [at 27.1 µM].

For `CCCN1C[C@H](CSC)C[C@@H]2c3cccc4[nH]cc(c34)C[C@H]21`, the Potency entry in experiment [1] is “inactive”. Moreover, the activity change, negative = inhibition in experiment [2] was -12.6%.

On to `CCC1=C[C@@H]2CN(C1)Cc1c([nH]c3ccccc13)[C@@](C(=O)OC)(c1cc3c(cc1OC)N(C)[C@H]1[C@@](O)(C(=O)OC)[C@H](OC(C)=O)[C@]4(CC)C=CCN5CC[C@]31[C@@H]54)C2`, for which the Potency entry in experiment [1] is “inactive”. For the same molecule, in experiment [2], the Potency is 2.82 µM (active) and the activity change, negative = inhibition was -90.3%.

As for `CC12CC3CC(C)(C1)CC(N)(C3)C2`, the Potency entry in experiment [1] was “inactive”. Besides, in experiment [2], the Potency entry is “inactive” and the activity change, negative = inhibition is -26.3%.

Take `CN/C(=C\[N+](=O)[O-])NCCSCc1ccc(CN(C)C)o1`: the Potency result in experiment [1] and in experiment [2] was “inactive” each time.

As for `CO[C@@]12[C@H](COC(N)=O)C3=C(C(=O)C(C)=C(N)C3=O)N1C[C@@H]1N[C@@H]12`, the Potency result in experiment [1] was “inactive”. Further, in experiment [2], the Potency was 4.47 µM (active) and the activity change, negative = inhibition is -40.7%.

As for `CC(C)(C)NC(=O)[C@@H]1CN(Cc2cccnc2)CCN1C[C@@H](O)C[C@@H](Cc1ccccc1)C(=O)N[C@H]1c2ccccc2C[C@H]1O`, the Potency result in experiment [1] is “inactive”. Also, the activity change, negative = inhibition in experiment [2] was found to be 4.24%.

Turning to `Cn1c(=O)c2c(ncn2CC(O)CO)n(C)c1=O` (stereo unspecified), in experiment [1], the Potency result was “inactive”. In experiment [2], the Potency entry was “inactive” and the activity change, negative = inhibition stood at 4.29%.

Turning to `COC(=O)[C@@H]1CC2=CC(=O)CC[C@]2(C)[C@@]23O[C@@H]2C[C@@]2(C)[C@@H](CC[C@@]24CCC(=O)O4)[C@H]13`, in experiment [1], the Potency entry was “inactive”. In experiment [2], the Potency entry was “inactive” and the activity change, negative = inhibition was -17.3%.

With `CC(=O)O[C@]1(C(C)=O)CC[C@H]2[C@@H]3C=C(C)C4=CC(=O)CC[C@]4(C)[C@H]3CC[C@@]21C`, the Potency entry in experiment [1] and in experiment [2] was “inactive” throughout. Also, the activity change, negative = inhibition in experiment [2] was -12.1%.

Regarding `CN1C(=O)CC(C)(c2ccccc2)C1=O` (stereo unspecified), the Potency result in experiment [1] was “inactive”. Further, in experiment [2], the activity change, negative = inhibition is -13.4%.

For `NC(=O)NO`, in experiment [1], the Potency entry was “inactive”. Besides, in experiment [2], the Potency entry was “inactive” and the activity change, negative = inhibition was -10.4%.

Take `CCN(CCO)CCCC(C)Nc1ccnc2cc(Cl)ccc12` (stereo unspecified): the activity change, negative = cytotoxicity in experiment [1] was -4.65% [at 5.25 µM] (inactive) and -23.5% [at 5.25 µM] (inactive). For the same molecule, in experiment [2], the activity change, negative = inhibition was -16.5% [at 5.25 µM] and the outcome is “inactive [at 5.25 µM]”.

For the molecule `C[C@@H](O)[C@H]1C(=O)N2C(C(=O)O)=C(S[C@@H]3CN[C@H](C(=O)N(C)C)C3)[C@H](C)[C@H]12`, the Potency entry in experiment [1] is “inactive”. Also, in experiment [2], the Potency entry was “inactive” and the activity change, negative = inhibition is -22.9%.

For `Cc1ccc(C)c(OCCCC(C)(C)C(=O)O)c1`, the Potency entry in experiment [1] is “inactive”. Also, in experiment [2], the Potency entry is “inactive” and the activity change, negative = inhibition was -8.37%.

As for `CCCc1nc2c(C)cc(-c3nc4ccccc4n3C)cc2n1Cc1ccc(-c2ccccc2C(=O)O)cc1`, the Potency result in experiment [1] was “inactive”. In experiment [2], the Potency entry was “inactive” and the activity change, negative = inhibition is -3.28%.

Turning to `CC/C=C(\C(=O)N[C@@H]1C(=O)N2C(C(=O)OCOC(=O)C(C)(C)C)=C(COC(N)=O)CS[C@H]12)c1csc(N)n1`, in experiment [1], the Potency result is “inactive”. Moreover, the activity change, negative = inhibition in experiment [2] is -26.6%.

As to `Cc1cccc(Nc2ccccc2C(=O)O)c1C`, the Potency entry in experiment [1] and in experiment [2] was “inactive” throughout.

Turning to `COc1ccccc1Oc1c(NS(=O)(=O)c2ccc(C(C)(C)C)cc2)nc(-c2ncccn2)nc1OCCO`, the Potency result in experiment [1] was “inactive”. For the same molecule, the activity change, negative = inhibition in experiment [2] was -16.5%.

As for `Cc1ccc(S(=O)(=O)NC(=O)NN2CCCCCC2)cc1`, the Potency result in experiment [1] is “inactive”. Moreover, the activity change, negative = inhibition in experiment [2] came out at 2.93%.

Take `Cc1cn([C@H]2C[C@H](N=[N+]=[N-])[C@@H](CO)O2)c(=O)[nH]c1=O`: in experiment [1], the Potency entry is “inactive”. For the same molecule, the Potency in experiment [2] is 1 µM (active).

Turning to `COc1cc(C(=O)NCc2ccc(OCCN(C)C)cc2)cc(OC)c1OC`, the Potency result in experiment [1] and in experiment [2] was “inactive” throughout.

Consider `O=NN(CCCl)C(=O)NC1CCCCC1`, for which the Potency result in experiment [1] is “inactive”. In addition, in experiment [2], the Potency entry was “inactive” and the activity change, negative = inhibition was -8.29%.

Regarding `O=c1c(O)c(-c2ccc(O)c(O)c2)oc2cc(O)cc(O)c12`, the Potency result in experiment [1] is “inactive”. Further, in experiment [2], the Potency entry was “inactive” and the activity change, negative = inhibition is -12.3%.

Consider `N[C@@H]1CONC1=O`, for which the Potency entry in experiment [1] and in experiment [2] was “inactive” throughout. In addition, the activity change, negative = inhibition in experiment [2] is -2.51%.

For the molecule `N=c1nc(N2CCCCC2)cc(N)n1O`, the activity change, negative = inhibition in experiment [2] is -11.3%.

For `CCC(C)(C)C(=O)O[C@H]1C[C@@H](C)C=C2C=C[C@H](C)[C@H](CC[C@@H]3C[C@@H](O)CC(=O)O3)[C@H]21`, the Potency entry in experiment [2] is “inactive”.

Regarding `C[C@@H](NCCCc1cccc(C(F)(F)F)c1)c1cccc2ccccc12`, the Potency in experiment [2] was 20 µM (active).

As to `Cc1ncc(CNC(=O)N(CCCl)N=O)c(N)n1`, the Potency result (in experiment [2]; with Papain (Carica papaya); in experiment [3]; in experiment [4]) was “inactive” in each case.

Regarding `NC(=Nc1ccccc1)Nc1ccccc1`, the activity change, negative = inhibition in experiment [2] was determined as 1.43%.

Regarding `CO[C@]12CC[C@@]3(C[C@@H]1[C@](C)(O)C(C)(C)C)[C@@H]1Cc4ccc(O)c5c4[C@@]3(CCN1CC1CC1)[C@H]2O5`, the Potency in experiment [3] is 6.05 µM (active); in experiment [4], 6.79 µM (active).

The values are drawn from PubChem BioAssay (NCATS).
